The nature of test [1]: compounds binding Alexa647 anti-His antibody – biochemical, small-molecule microarray, 635 nm fluorescence, artefact control for SMM control protein annotation, primary screen (AID 1128).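 Further: score merges feature fluorescence with signal-to-noise for each printed compound spot.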 Particulars: higher = more signal.
The test system of test [2] is Human papillomavirus type 1a E7 protein (residues 1-88). The test can be described thus: HPV1a E7 small-molecule binders, primary screen, biochemical, small-molecule microarray, residues 1-88, 635 nm (AID 1129). The conditions noted are these: small-molecule microarray binding, fluorescence 635 nm; higher = more signal.
The target in test [3] is Focal adhesion kinase 1 (Homo sapiens) (UniProt Q05397). The test can be described thus: PTK2 protein binding on printed compound slides – biochemical, small-molecule microarray, 635/667 nm fluorescence, BSA, DTT, primary screen (AID 1130).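 Further: composite of spot emission at 667 nm and signal to noise over triplicate slides.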 Particulars: 635 nm fluorescence, higher = more signal.
Test [4] deals with Fibrinogen (Alexa647-labelled). The test can be described thus: Alexa647-fibrinogen binding to printed small molecules – biochemical, small-molecule microarray, 635/667 nm fluorescence, artefact control for SMM control-protein annotation, profiling panel (AID 1131).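 Further: z-score merges 667 nm fluorescence with per-spot signal-to-noise over triplicate slides.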 Particulars: fibrinogen-A647 binding fluorescence, higher = more signal.
For test [5], the target named is Follistatin (Homo sapiens) (UniProt P19883). The test can be described thus: FST protein binding to printed compounds – biochemical, small-molecule microarray, 635/667 nm fluorescence, primary screen (AID 1132). The conditions noted are these: 635 nm fluorescence, higher = more signal.
Test [6] deals with Fibroblast growth factor 2 (Homo sapiens) (UniProt P09038). The test can be described thus: basic fibroblast growth factor binding to printed compounds – biochemical, small-molecule microarray, 635/667 nm fluorescence, primary screen (AID 1133). The conditions noted are these: FGF2, fluorescence 635/667, higher = more signal.
Test [7] can be described thus: JC-1 mitochondrial potential readout, lung cancer cells – cell-based, A549, JC-1 fluorescence, basal, 24 h, 100 nL, profiling panel (AID 1138).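 Further: A549 lung adenocarcinoma cells under basal conditions with no added stimulus; test concentration not given here.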 Particulars: higher = more signal.
Test [8] relates to Lefty1. The test can be described thus: Lefty1 protein binding to printed compounds – biochemical, small-molecule microarray, 635/667 nm fluorescence, primary screen (AID 1139). Particulars: fluorescence 635/667, higher = more signal.
For test [9], the system named is wheat germ agglutinin (Triticum aestivum), Alexa647-labelled. The test can be described thus: Alexa647-WGA lectin binding to printed small molecules – biochemical, small-molecule microarray, 635/667 nm fluorescence, artefact control for SMM control-protein annotation, profiling panel (AID 1140).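 Further: score merges 667 nm feature emission with signal to noise over triplicate slides.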 Particulars: WGA-A647 binding, 635 nm fluorescence, higher = more signal.

Test [10] has as its target Luciferin 4-monooxygenase (Photinus pyralis) (UniProt P08659). The test can be described thus: inhibition of purified Photinus pyralis luciferase – biochemical, luminescence, purified enzyme, 2006 set, primary screen (AID 1141).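 Further: cell-free assay with purified firefly luciferase at 100 ng per well in PBS; test concentration not given here.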 The conditions noted are these: purified firefly luciferase, SteadyGlo luminescence, 30 min; higher = more signal, called active from +8 up or from −8 down.

In test [11] the test system is Wnt5a (protein binding on small-molecule microarray). The test can be described thus: small molecules binding Wnt5a protein – biophysical, small-molecule microarray, 635/667 nm fluorescence, primary screen (AID 1142).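 Further: fluorescence read at 667 nm with signal to noise per printed feature.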 The conditions noted are these: 635 nm fluorescence, higher = more signal.
Test [12] is described as follows: ATP-based viability of Huh7 replicon cells – cell-based, CellTiter-Glo luminescence, basal, 48 h, cytotoxicity control for HCV replication inhibitor project, primary screen (AID 1143).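 Further: Huh7 hepatoma cells carrying a hepatitis C replication reporter with no stimulus; test concentration not given here.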 Particulars: higher = more signal, called active from +8 up or from −8 down.
Test [13] is described as follows: basal CRE-LacZ reporter activity in PC12 – cell-based, unstimulated, primary screen (AID 1145). Particulars: no forskolin, luminescence, 4.5 h, higher = more signal, called active from +8 up or from −8 down.
The nature of test [14]: forskolin-driven CRE-LacZ activity in PC12 – cell-based, CRE-LacZ reporter, forskolin-stimulated, primary screen (AID 1146).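 Further: PC12 cells with 6xCRE LacZ reporter stimulated by forskolin 10 µM; beta-galactosidase reporter signal reflecting CREB driven transcription.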 Particulars: luminescence, 4.5 h, higher = more signal, called active from +8 up or from −8 down.
For test [15], the target named is Streptavidin (Streptomyces avidinii) (UniProt P22629). The test can be described thus: compounds binding control protein streptavidin – biophysical, small-molecule microarray, 635/667 nm fluorescence, artefact control for SMM compound annotation, primary screen (AID 1147).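 Further: signal reflects streptavidin binding to arrayed compounds as a control protein.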 The conditions noted are these: higher = more signal.
A short description of test [16]: probe aInhba binding on compound microarray – biochemical, small-molecule microarray, 635/667 nm fluorescence, primary screen (AID 1148).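 Further: score merges 667nm spot fluorescence with signal-to-noise for antibody binding to printed compounds.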 The conditions noted are these: higher = more signal.
Test [17] deals with Torsin-1A (Homo sapiens) (UniProt O14656). The test can be described thus: TOR1A wild-type binding on microarray – cell lysate, small-molecule microarray, lysate, 635/667 nm, primary screen (AID 1149). The conditions noted are these: COS7 hTOR1A-WT lysate, 635 nm fluorescence, higher = more signal.
Test [18] shares this target. The test can be described thus: torsin A mutant lysate binding on microarrays – cell lysate, small-molecule microarray, COS7 lysate, 635/667 nm fluorescence, primary screen (AID 1150).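 Further: score pools 667 nm emission and signal to noise measuring lysate protein binding.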 Particulars: COS7 hTOR1A mutant lysate, 635 nm fluorescence, higher = more signal.
The subject of test [19] is Sonic hedgehog protein (Shh). The test can be described thus: Sonic hedgehog microarray binding compounds – biochemical, small-molecule microarray, 635/667 nm fluorescence, primary screen (AID 1151).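 Further: Shh protein binding to compounds spotted on small-molecule microarray slides; score combines spot fluorescence intensity with signal-to-noise across triplicate slides.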 Particulars: 635 nm fluorescence, higher = more signal.

Structures are written as SMILES. The source made the active and inactive calls.

Sequence of Torsin-1A (Homo sapiens) (O14656 whole entry, looked up): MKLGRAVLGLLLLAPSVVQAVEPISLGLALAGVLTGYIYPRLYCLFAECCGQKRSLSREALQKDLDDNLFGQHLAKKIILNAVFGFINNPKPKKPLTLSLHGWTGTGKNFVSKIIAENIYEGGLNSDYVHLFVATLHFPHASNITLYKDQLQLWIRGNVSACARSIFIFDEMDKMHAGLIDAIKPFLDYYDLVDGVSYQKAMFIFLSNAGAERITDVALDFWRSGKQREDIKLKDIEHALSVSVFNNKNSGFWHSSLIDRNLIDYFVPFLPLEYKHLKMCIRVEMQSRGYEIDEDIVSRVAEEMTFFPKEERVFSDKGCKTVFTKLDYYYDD
Sequence of Follistatin (Homo sapiens) (P19883 whole entry, looked up): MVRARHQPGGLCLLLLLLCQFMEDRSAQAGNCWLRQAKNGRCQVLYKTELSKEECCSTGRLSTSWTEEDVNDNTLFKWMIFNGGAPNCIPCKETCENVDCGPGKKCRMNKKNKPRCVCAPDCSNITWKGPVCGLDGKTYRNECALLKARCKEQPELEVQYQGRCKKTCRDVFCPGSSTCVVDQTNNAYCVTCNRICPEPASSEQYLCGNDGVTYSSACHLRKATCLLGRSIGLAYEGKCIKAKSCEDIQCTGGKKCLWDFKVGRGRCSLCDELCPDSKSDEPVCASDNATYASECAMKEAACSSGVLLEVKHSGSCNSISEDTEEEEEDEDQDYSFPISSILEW
Sequence of Luciferin 4-monooxygenase (Photinus pyralis) (P08659 whole entry, looked up): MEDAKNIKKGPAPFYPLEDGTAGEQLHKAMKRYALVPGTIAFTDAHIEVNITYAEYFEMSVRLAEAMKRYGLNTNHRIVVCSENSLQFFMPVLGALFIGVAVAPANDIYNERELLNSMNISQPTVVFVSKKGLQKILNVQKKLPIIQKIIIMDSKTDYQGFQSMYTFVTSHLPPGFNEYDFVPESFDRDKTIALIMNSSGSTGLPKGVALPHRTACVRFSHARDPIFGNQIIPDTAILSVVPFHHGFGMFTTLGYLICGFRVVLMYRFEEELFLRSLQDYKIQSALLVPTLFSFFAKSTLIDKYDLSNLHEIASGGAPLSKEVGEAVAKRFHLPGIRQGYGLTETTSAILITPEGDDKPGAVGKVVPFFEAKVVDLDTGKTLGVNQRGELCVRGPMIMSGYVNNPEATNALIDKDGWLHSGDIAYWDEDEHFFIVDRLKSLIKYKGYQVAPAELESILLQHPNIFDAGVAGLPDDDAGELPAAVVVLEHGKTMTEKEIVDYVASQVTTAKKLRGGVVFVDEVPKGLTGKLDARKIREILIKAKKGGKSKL
Sequence of Fibroblast growth factor 2 (Homo sapiens) (P09038 whole entry, looked up): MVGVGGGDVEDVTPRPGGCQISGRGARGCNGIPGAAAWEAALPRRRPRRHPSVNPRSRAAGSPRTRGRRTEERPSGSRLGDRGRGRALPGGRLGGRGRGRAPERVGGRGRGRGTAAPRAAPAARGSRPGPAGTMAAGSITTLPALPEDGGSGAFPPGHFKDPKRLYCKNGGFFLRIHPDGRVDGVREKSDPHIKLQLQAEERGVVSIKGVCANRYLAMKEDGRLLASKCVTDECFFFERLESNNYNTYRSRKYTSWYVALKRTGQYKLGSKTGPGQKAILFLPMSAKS
Sequence of Focal adhesion kinase 1 (Homo sapiens) (Q05397 whole entry, looked up): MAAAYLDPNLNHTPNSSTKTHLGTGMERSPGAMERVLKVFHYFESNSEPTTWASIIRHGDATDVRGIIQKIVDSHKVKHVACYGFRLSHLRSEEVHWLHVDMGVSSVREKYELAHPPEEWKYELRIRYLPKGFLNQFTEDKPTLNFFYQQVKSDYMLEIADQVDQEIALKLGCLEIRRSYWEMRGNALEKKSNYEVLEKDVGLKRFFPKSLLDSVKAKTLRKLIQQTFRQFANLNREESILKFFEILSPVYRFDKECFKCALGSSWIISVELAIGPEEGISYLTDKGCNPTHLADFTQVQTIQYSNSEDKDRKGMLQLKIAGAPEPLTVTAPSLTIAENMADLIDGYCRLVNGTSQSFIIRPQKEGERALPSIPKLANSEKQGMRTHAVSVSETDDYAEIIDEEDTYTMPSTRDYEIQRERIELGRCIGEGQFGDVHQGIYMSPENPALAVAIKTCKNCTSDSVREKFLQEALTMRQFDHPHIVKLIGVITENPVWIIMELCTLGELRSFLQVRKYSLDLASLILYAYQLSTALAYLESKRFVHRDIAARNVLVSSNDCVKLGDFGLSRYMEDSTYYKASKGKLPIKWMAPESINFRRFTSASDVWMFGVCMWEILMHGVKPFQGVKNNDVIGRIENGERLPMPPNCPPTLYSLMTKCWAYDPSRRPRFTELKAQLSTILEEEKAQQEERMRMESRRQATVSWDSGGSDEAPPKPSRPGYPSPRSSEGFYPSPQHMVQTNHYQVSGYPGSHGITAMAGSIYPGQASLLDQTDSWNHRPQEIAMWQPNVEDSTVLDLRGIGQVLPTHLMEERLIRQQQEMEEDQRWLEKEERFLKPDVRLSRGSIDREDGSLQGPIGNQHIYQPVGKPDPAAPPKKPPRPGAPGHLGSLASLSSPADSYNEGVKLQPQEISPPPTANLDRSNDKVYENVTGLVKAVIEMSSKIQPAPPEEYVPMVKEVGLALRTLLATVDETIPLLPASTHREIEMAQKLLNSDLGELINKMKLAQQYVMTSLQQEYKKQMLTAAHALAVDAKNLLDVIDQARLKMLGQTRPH
Sequence of Streptavidin (Streptomyces avidinii) (P22629 whole entry, looked up): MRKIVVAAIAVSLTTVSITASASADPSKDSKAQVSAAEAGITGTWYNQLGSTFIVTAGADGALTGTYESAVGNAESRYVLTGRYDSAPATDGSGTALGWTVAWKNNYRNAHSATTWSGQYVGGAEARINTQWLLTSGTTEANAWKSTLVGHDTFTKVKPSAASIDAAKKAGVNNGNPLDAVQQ

Consider `Cc1ccc(S[C@]2(C(=O)NCCN3CCOCC3)CC(=O)N(C3Cc4ccccc4C3)[C@@H]2c2ccc(CO)cc2I)cc1`, for which the composite z-score was 0.0031 in [1]; -0.521 in [2]; 0.355 in test [3]; 0.0025 in test [4]; -1.23 in test [5]; -1.41 in [6]. Also, the composite z-score in test [8] is -1.21; in test [9], 1.01; in test [11], -0.149; in test [15] it was -0.658; in [16], 0.0756; in [17], -0.434. Also, the composite z-score is -0.131 in [18] and -0.678 in test [19]. Also, the z-score in test [7] is 1.3; in test [10] it was -0.83 (inactive); in test [12], -2.98 (inactive); in test [13], 0.531 (inactive); in test [14] it was 0.174 (inactive).

In the case of `Cc1ccc(S[C@]2(C(=O)O)CC(=O)N(Cc3ccccc3)[C@@H]2c2ccc(CO)cc2)cc1`, the composite z-score is -0.846 in test [1]; 0.0745 in [2]; -0.412 in test [3]; 0.0619 in test [4]; -0.256 in [5]; 0.0167 in test [6]. Also, the composite z-score in test [8] was -0.532; in test [9], 0.0681; in [11], 0.0167; in test [15] it was -0.185; in test [16], -0.154; in [17], 0.0253. The composite z-score in [18] was 0.12; in test [19], 0.0306. The z-score in test [7] was 1.31; in test [10] it was -1.32 (inactive); in test [12], -1.22 (inactive); in test [13] it was -0.412 (inactive); in test [14] it was -0.84 (inactive).

On to `C[C@@H]1CC[C@H]2C(=O)N3CCC[C@H]3C(=O)N2[C@H]1c1ccc(Br)cc1`, for which the composite z-score in test [1] was 0.136; in test [2] it was -0.366; in test [3] it was 0.335; in test [4], 0.0658; in test [5], 0.162; in [6], 0.36. In addition, the composite z-score in test [8] was 0.724; in test [9] it was -0.169; in test [11], 0.12; in test [15], 1.98; in [16], -0.0986; in test [17] it was 0.529. Moreover, the composite z-score in test [18] was 0.492; in test [19], -0.0312. Further, the z-score is 1.68 in test [7]; -1.02 (inactive) in [10]; -0.184 (inactive) in test [12]; 1.1 (inactive) in [13]; -0.0739 (inactive) in test [14].

`O=[N+]([O-])c1ccc(C[n+]2ccc3ccc(O)cc3c2)o1`: the composite z-score in [1] is 0.0131; in test [2], 0.275; in [3], 0.326; in [4], 0.596; in [5], 1.04; in test [6], 0.227. Moreover, the composite z-score turned out to be 0.392 in test [8]; 1.12 in [9]; 0.465 in test [11]; 1.29 in test [15]; 0.0857 in [16]; 0.244 in [17]. The figures for the composite z-score in test [18] and in test [19] were 1.07 and 0.841, respectively. For the same molecule, the z-score in [7] was 1.25; in [10], -2 (inactive); in test [12], -0.893 (inactive); in test [13] it was -0.815 (inactive); in test [14], -1.3 (inactive).

On to `CCCNC(=O)[C@@]1(Sc2ccc(C)cc2)CC(=O)N(Cc2ccccc2Cl)[C@@H]1c1ccc(CO)cc1`, for which the composite z-score in [1] is 1.12; in test [2], 1.15; in [3], 0.29; in test [4] it was 0.789; in test [5], 1.42; in test [6] it was 1.6. For the same molecule, the composite z-score in test [8] is 1.19; in test [9], 1.18; in [11] it was 0.222; in test [15], 0.124; in [16] it was 0.0925; in test [17], 0.369. Besides, the composite z-score came out at 0.17 in test [18] and 1.86 in test [19]. Also, the z-score is 1.02 in test [7]; -0.0629 (inactive) in test [10]; -6.06 (inactive) in test [12]; 0.443 (inactive) in test [13]; -1.43 (inactive) in [14].

(Values after PubChem BioAssay.)
